High-throughput results deposited in PubChem BioAssay by Broad Institute.
Only a selection was taken, and hits are over-represented in it overall.
CD40 NFkB inh – CD40 pathway inhibition in BL2 cells. BL2 NF-kB luciferase reporter, CD40L-induced, 4 h. actives 0.94% (n = 83,000). AID 1053188. inhibition, % at 10 µM;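 active = mean inhibition of at least 50% with a set share of replicates also reaching that level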;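 also: 0% = neutral control wells and 100% = IKK inhibitor VII at 50 µM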
* = called active by the depositor; + = active, no number; [ ] = dose if it differs, or a comment.

SMILES	CD40 NFkB inh
CCCN1C[C@H](C)[C@@H](OC)CN(C)C(=O)c2cc(NC(=O)NC3CCCC3)ccc2OC[C@@H]1C	2
CCOC(=O)c1c(C)[nH]c(C)c1C(=O)COC(=O)CNC(=O)C1CCCCC1	1
O=C(COC(=O)c1ccccc1[N+](=O)[O-])c1ccc2c(c1)OCO2	88*
C[C@@H]1CCCCO[C@@H](CN(C)C(=O)Nc2ccc3c(c2)OCO3)[C@@H](C)CN([C@H](C)CO)C(=O)c2cc(NS(=O)(=O)c3ccc(F)cc3)ccc2O1	-15[25 µM]
O=S(=O)(Nc1ccccc1)c1ccc(S(=O)(=O)N2CCCC2)cc1	2
O=C(c1cccnc1)N1C[C@H]2[C@@H](c3ccccc31)[C@H](CO)N2C(=O)Nc1ccccc1Cl	1
O=C(c1ccco1)N1CCN(S(=O)(=O)c2ccc3c(c2)CCN3C(=O)C2CCC2)CC1	9
Fc1ccccc1/C=C1\CCCC2=C1Nc1nnnn1C2c1ccccc1F (stereo not given)	75*
Cc1cc(NC(=O)c2ccc(F)cc2)no1	-21
CC(=O)c1cccc(NC(=O)N2CCCc3ccccc32)c1	-23
N#C[C@@H]1[C@@H](c2ccccc2C2=CCCC2)[C@@H](CO)N1C(=O)NC1CCCCC1	7[25 µM]
N#C[C@@H]1[C@H](c2ccc(C#CC3CCCC3)cc2)[C@@H](CO)N1C(=O)c1cccc(F)c1	66*
C[C@@H]1CN([C@H](C)CO)C(=O)c2cc(NC(=O)CCC(F)(F)F)ccc2O[C@H]1CN(C)Cc1ccc(Oc2ccccc2)cc1	-4
O=C(Nc1nccs1)c1cc2c(s1)CCCCC2	92*
COc1ccc(-c2ccc(C(=O)C3CC3)cc2)cc1	-51
CC1(C)[C@H]2CC[C@]1(C)[C@@H](OC(=O)C[N+]1(C)CCOCC1)C2	0
O=C(C1CC1)N1C[C@H]2[C@@H](c3ccccc31)[C@@H](CO)N2C(=O)Nc1cccc(F)c1	0
CC(C)N1C(=O)/C(=C\c2nc3ccccc3c(=O)[nH]2)c2ccccc21	33*
O=C(C1CCCC1)N1CC(=O)N2[C@@H](CO)[C@H](c3ccc(C#Cc4cccc(F)c4)cc3)[C@@H]2C1	3
Nc1cccc2nc3ccccc3cc12	+
COc1ccc2c3c([nH]c2c1)[C@H](CO)N(S(=O)(=O)c1ccccc1)CC31CCN(C)CC1	-9[25 µM]
O=C(Nc1ccccc1N1CCOCC1)c1cnccn1	13
C[C@@H]1CN([C@@H](C)CO)C(=O)c2c(c3ccccc3n2C)-c2ccccc2CO[C@H]1CN(C)S(=O)(=O)c1ccc([N+](=O)[O-])cc1	55*[25 µM]
O=C(O)c1cccc2cccnc12	4
C[C@H](CO)N1C[C@H](C)[C@H](CN(C)C(=O)C2CC2)OCc2ccccc2-c2c(n(C)c3ccccc23)C1=O	-5
SMILES	CD40 NFkB inh
CN1c2ccc(-c3cccc(F)c3)cc2[C@@H]2[C@@H](CCN2C(=O)C2CC2)[C@H]1CO	-97
CCN1[C@H](C(=O)NCc2ccc(F)cc2)[C@@H](CO)[C@@H]2Cn3c(ccc(-c4ccccc4OC)c3=O)[C@@H]21	9[25 µM]
CCCNC(=O)[C@@H]1[C@@H](CO)[C@@H]2Cn3c(ccc(C4=CCCCC4)c3=O)[C@H]1N2Cc1cocn1	1[25 µM]
COc1cccc(C#Cc2ccc([C@H]3[C@@H](C#N)N(C(=O)C4CCCC4)[C@@H]3CO)cc2)c1	77*
C[C@H]1CN([C@@H](C)CO)C(=O)c2c(c3ccccc3n2C)-c2ccccc2CO[C@@H]1CN(C)Cc1cccc(C(F)(F)F)c1	61*[25 µM]
CCOC(=O)Cn1cnc2c(sc3nc(C)cc(C)c32)c1=O	-75
CCC(=O)N1[C@H](CNC(=O)CN2CCOCC2)[C@@H](c2ccccc2)[C@@H]1CO	4
CN(C[C@H]1N[C@H](CO)[C@H]1c1ccc(C2=CCCCC2)cc1)S(C)(=O)=O	1
NS(=O)(=O)c1ccc(N/N=C/c2ccccn2)c([N+](=O)[O-])c1	2
C[C@H](CO)N1C[C@H](C)[C@@H](CN(C)C(=O)Nc2ccc(N3CCCCC3)cc2)OCc2cn(nn2)CCCC1=O	-15[25 µM]
CC(C)NC(=O)Nc1ccc2c(c1)CC(=O)N(C)C[C@H](C)[C@H](CN(C)C(=O)NC(C)C)O2	4
N#C/C(=C(\N)Sc1ccc(N)cc1)c1ccccc1C(F)(F)F	-6[25 µM]
CCCOC(=O)c1ccc(O)c(OC)c1	15
O=C(Nc1ccccc1F)N1CCCCN2[C@H](CO)[C@H](c3ccc(/C=C/c4ccccc4)cc3)[C@@H]2C1	14[25 µM]
CCC(=O)O[C@]1(C(=O)CCl)[C@@H](C)C[C@H]2[C@@H]3CCC4=CC(=O)C=C[C@]4(C)[C@@]3(F)[C@@H](O)C[C@@]21C	45*
CC(C)(C)[S@@](=O)N1Cc2cc(C(=O)NC3CCCC3)nc(-c3cccc(Br)c3)c2[C@H]1CCO	11
CCC(=O)N1[C@@H](CO)[C@@H](c2ccccc2)C12CN(C(=O)c1ccc3c(c1)OCO3)C2	7[25 µM]
CCNC(=O)c1cc2c(c(-c3cccc(-c4cc5ccccc5o4)c3)n1)[C@@H](CCO)N(C(=O)NC(C)C)C2	-23
C[C@@H]1CN([C@H](C)CO)C(=O)c2c(c3ccccc3n2C)-c2ccccc2CO[C@H]1CN(C)Cc1ccc(C(F)(F)F)cc1	16
C[C@@H]1CN([C@H](C)CO)C(=O)c2ccccc2-c2ccccc2CO[C@@H]1CN(C)Cc1ccc(Oc2ccccc2)cc1	41[25 µM]
CCOC(=O)c1c(NC(=O)CN2CCCCC2)sc(CN(C)C)c1-c1ccccc1	23
Cc1noc(C)c1NC(=O)Nc1ccc2c(c1)C(=O)N([C@@H](C)CO)C[C@@H](C)[C@@H](CN(C)Cc1ccc3c(c1)OCO3)OCCCC[C@@H](C)O2	20[25 µM]
Cc1ccc(-c2cnc3c(c2)C(=O)N([C@@H](C)CO)C[C@H](C)[C@H](CN(C)C(=O)CN(C)C)O3)cc1	-14[25 µM]
C[C@H](CO)N1C[C@H](C)[C@@H](CN(C)Cc2ccccc2)OCc2ccccc2-c2c(n(C)c3ccccc23)C1=O	22
Cc1cccc(-c2ccc(C3[C@@H]4CN(C(=O)Nc5ccccc5)C[C@H]3N4)cc2)c1 (stereo not given in full)	0
SMILES	CD40 NFkB inh
CCc1cnc(N2[C@H](C#N)[C@H](c3ccc(C#CCC4CCCC4)cc3)[C@H]2CO)s1	5[25 µM]
CCCNC(=O)C[C@@H]1C[C@H]2c3cc(NC(=O)COC)ccc3O[C@H]2[C@@H](CO)O1	1[25 µM]
COc1cccc(CN(C)C[C@H]2OCc3ccccc3-c3ccccc3C(=O)N([C@H](C)CO)C[C@H]2C)c1	-3[25 µM]
CCC(=O)N1[C@H](CO)[C@@H](c2ccc(C3=CCCC3)cc2)[C@H]1CNC(=O)CN(C)C	-1
Cc1nc2cc(CO)ccc2n1C	2
CO[C@@H]1CN(C)C(=O)c2ccc(NC(=O)Nc3ccccc3Cl)cc2OC[C@@H](C)N(C)C[C@H]1C	-2
CCCC(=O)NNC(=O)CCC(=O)Nc1ccccc1Cl	9
